Assay results as given in the supplement of paper PMC10849652.
About 8,800 targets were measured; listed, in parts, are those with a hit and a random draw of the rest. About 0.5% of all pairs of compound and target were hits. Unmarked numbers belong to inactive results.

Assays:
Assay in all cases: log2 fold change, soluble protein after heating vs DMSO (PISA); higher = thermal stabilisation; K562 lysate, 10 uM; active = over 0.2 and 3.5 SD of the protein, either way, in both replicates (recomputed)
vemurafenib = compound: CCCS(=O)(=O)Nc1ccc(F)c(C(=O)c2c[nH]c3ncc(-c4ccc(Cl)cc4)cc23)c1F [vemurafenib]
Method in brief: (§1)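 A 30 min treatment with 10 μM compound was applied to crude K562 extract at 1 mg/mL protein in PBS pH 7.4 with 1 mM MgCl2. Heating for 3 min spanned 48°C-58°C, after which aliquots were pooled, adjusted to 0.5% NP-40 at 4°C and spun at 21,000xg for 90 min. TMTpro 16plex LC-MS/MS of the supernatant, with channel sums equalised, gave values recorded as log-two fold change in thermal stability against solvent controls, from duplicates.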

[1] = compound: CCCS(=O)(=O)Nc1ccc(F)c(C(=O)c2c[nH]c3ncc(Cl)cc23)c1F
Method in brief: as §1

barasertib = compound: CCN(CCCOc1ccc2c(Nc3cc(CC(=O)Nc4cccc(F)c4)[nH]n3)ncnc2c1)CCOP(=O)(O)O [barasertib]
Method in brief: as §1

[2] = compound: CC[C@@H]1C(=O)N(C)c2cnc(Nc3ccc(C(=O)NC4CCN(C)CC4)cc3OC)nc2N1C1CCCC1
Method in brief: as §1

volasertib = compound: CC[C@@H]1C(=O)N(C)c2cnc(Nc3ccc(C(=O)N[C@H]4CC[C@H](N5CCN(CC6CC6)CC5)CC4)cc3OC)nc2N1C(C)C [volasertib]
Method in brief: as §1

[3] = compound: CCn1c(C(=O)N(C2CC2)C2CC2)cc2c3c(ncn3C)c(Nc3cc(C)n(C)n3)nc21
Method in brief: as §1

[4] = compound: CCn1cc(-c2ccnc3[nH]c(-c4cccc(CN(C)C)c4)cc23)c(-c2ccc(NC(=O)N(C)C)cc2)n1
Method in brief: as §1

[5] = compound: CN1CCC(CNc2ccc3ncc(-c4cccc(OC(F)(F)F)c4)n3n2)CC1
Method in brief: as §1

saracatinib = compound: CN1CCN(CCOc2cc(OC3CCOCC3)c3c(Nc4c(Cl)ccc5c4OCO5)ncnc3c2)CC1 [saracatinib]
Method in brief: as §1

sotrastaurin = compound: CN1CCN(c2nc(C3=C(c4c[nH]c5ccccc45)C(=O)NC3=O)c3ccccc3n2)CC1 [sotrastaurin]
Method in brief: as §1

UniProt Q8WUM4, sequence (Q8WUM4 whole entry, looked up): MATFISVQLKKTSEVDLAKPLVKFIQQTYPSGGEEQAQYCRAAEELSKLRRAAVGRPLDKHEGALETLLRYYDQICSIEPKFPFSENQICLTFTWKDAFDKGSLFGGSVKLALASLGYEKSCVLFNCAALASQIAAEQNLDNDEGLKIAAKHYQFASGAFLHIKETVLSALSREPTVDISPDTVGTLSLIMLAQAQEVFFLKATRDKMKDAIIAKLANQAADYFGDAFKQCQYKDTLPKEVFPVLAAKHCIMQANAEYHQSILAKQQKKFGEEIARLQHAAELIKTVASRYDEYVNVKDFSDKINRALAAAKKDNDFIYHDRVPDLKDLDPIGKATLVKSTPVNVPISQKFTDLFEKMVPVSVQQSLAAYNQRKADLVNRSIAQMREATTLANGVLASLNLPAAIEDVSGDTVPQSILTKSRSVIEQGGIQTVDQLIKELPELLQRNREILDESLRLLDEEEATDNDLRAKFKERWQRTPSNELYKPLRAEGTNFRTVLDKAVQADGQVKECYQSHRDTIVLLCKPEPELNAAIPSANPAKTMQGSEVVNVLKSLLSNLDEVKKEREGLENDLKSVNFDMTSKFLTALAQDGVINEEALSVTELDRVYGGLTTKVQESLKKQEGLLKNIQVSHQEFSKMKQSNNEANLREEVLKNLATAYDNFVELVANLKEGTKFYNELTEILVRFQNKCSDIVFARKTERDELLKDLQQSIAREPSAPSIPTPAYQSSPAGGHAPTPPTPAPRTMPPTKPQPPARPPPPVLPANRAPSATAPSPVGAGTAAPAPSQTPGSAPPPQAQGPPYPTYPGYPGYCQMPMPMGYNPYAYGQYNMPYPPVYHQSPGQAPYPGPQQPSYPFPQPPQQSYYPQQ
UniProt O00764, sequence (O00764 whole entry, looked up): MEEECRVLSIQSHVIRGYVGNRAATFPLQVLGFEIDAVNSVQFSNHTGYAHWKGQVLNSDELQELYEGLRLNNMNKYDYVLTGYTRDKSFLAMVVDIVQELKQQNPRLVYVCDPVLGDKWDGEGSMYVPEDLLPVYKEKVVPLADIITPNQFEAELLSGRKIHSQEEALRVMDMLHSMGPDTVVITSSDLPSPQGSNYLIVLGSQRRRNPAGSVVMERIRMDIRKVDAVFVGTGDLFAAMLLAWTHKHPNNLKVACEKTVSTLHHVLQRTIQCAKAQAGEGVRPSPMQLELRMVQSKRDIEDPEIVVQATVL
UniProt Q93096, sequence (Q93096 whole entry, looked up): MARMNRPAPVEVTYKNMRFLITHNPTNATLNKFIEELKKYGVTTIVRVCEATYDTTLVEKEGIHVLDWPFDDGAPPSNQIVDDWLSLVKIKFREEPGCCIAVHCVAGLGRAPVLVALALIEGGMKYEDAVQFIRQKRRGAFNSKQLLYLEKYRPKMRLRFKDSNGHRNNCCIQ
UniProt Q15173, sequence (Q15173 whole entry, looked up): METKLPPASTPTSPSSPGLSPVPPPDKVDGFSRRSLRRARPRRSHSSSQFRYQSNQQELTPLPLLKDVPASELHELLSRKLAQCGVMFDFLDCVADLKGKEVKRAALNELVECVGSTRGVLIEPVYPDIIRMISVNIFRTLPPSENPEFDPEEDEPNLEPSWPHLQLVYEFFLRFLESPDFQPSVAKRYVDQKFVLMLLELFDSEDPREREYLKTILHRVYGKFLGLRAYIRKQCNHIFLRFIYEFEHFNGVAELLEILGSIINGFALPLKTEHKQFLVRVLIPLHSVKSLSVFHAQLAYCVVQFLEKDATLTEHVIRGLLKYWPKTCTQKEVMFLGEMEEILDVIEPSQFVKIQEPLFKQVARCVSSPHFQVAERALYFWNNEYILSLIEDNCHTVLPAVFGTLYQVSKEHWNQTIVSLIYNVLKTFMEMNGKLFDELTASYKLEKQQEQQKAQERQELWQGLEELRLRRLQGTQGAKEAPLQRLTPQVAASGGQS
UniProt O43741, sequence (O43741 whole entry, looked up): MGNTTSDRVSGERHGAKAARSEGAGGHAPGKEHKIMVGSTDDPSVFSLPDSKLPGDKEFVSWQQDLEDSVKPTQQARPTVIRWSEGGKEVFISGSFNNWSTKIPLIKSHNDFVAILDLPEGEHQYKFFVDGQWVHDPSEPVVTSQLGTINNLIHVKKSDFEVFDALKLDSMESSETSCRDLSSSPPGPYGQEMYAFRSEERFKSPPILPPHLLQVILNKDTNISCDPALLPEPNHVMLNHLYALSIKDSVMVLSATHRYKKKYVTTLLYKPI
UniProt Q9P215, sequence (Q9P215 whole entry, looked up): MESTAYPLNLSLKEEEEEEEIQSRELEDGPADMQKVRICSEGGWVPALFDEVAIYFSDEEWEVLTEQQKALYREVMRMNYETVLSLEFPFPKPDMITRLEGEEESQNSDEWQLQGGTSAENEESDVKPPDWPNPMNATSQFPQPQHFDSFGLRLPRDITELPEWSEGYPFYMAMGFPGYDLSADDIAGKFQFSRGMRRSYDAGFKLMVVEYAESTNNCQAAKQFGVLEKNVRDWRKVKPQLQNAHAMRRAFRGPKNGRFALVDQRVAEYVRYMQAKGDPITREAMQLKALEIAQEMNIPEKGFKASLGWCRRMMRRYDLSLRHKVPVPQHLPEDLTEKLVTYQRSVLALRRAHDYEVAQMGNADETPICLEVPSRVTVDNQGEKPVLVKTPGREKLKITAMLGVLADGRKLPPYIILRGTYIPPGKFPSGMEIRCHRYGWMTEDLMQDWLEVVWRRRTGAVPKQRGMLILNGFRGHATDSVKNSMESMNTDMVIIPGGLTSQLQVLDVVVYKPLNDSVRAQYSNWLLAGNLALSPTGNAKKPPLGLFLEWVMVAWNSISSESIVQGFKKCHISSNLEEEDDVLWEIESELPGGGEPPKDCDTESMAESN
UniProt Q15366, sequence (Q15366 whole entry, looked up): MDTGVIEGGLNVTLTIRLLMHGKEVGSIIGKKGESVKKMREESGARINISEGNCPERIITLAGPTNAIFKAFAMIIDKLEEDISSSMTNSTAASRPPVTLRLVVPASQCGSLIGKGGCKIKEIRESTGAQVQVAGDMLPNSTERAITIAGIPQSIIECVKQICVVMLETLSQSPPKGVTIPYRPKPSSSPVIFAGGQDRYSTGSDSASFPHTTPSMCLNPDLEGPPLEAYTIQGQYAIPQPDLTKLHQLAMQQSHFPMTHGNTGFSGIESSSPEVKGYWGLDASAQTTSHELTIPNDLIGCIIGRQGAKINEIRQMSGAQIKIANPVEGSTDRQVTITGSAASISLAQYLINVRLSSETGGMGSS
UniProt Q8TCD6, sequence (Q8TCD6 whole entry, looked up): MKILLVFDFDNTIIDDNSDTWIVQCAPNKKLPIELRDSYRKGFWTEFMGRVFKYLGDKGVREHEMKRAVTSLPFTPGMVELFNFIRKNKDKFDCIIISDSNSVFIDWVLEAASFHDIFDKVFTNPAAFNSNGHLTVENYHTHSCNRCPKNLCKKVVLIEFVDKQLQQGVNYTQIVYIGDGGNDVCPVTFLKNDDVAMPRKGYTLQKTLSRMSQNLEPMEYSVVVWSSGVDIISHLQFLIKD
UniProt Q05655, sequence (Q05655 whole entry, looked up): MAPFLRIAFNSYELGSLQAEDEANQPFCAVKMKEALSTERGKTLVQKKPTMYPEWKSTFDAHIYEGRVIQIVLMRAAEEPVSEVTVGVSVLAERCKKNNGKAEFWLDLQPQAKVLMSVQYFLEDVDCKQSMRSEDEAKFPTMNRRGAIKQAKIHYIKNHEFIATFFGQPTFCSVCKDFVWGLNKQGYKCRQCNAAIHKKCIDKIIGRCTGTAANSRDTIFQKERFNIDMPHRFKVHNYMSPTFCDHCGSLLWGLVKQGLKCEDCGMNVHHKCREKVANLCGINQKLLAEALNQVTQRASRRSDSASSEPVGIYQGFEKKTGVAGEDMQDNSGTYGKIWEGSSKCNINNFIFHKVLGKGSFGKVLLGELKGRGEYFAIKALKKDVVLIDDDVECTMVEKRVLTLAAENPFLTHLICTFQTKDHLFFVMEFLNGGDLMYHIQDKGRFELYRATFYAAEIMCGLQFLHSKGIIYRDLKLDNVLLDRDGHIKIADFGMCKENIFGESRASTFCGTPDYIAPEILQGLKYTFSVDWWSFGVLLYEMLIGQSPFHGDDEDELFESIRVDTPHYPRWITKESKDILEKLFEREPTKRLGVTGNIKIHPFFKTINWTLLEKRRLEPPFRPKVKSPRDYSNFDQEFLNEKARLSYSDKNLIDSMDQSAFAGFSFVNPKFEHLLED
UniProt Q8TD55, sequence (Q8TD55 whole entry, looked up): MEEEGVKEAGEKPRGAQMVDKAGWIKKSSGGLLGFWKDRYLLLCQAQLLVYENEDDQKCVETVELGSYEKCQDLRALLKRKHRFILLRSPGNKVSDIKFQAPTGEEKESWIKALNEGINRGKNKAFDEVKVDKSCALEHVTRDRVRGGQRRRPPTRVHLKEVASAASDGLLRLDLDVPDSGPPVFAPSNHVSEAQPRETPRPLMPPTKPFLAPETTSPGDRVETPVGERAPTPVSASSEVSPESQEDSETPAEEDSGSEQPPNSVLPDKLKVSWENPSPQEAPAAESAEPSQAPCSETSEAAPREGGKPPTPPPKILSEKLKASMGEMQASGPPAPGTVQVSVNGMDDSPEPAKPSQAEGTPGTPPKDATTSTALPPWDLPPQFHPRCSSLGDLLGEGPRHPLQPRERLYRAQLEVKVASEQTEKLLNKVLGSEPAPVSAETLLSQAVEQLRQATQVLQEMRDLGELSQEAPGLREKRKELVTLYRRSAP
UniProt Q9H7Z7, sequence (Q9H7Z7 whole entry, looked up): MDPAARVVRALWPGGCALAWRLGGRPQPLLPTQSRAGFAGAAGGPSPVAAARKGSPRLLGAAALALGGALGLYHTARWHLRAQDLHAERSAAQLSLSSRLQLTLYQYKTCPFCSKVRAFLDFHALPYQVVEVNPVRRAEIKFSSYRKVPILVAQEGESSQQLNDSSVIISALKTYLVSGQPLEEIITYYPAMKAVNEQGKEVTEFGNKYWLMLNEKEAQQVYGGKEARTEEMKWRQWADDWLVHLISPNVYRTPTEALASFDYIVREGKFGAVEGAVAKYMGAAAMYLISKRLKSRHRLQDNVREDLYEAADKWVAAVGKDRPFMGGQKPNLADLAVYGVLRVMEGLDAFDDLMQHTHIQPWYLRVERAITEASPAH

Row | Target | log2 fold change (vemurafenib) | log2 fold change [1] | log2 fold change (barasertib) | log2 fold change [2] | log2 fold change (volasertib) | log2 fold change [3] | log2 fold change [4] | log2 fold change [5] | log2 fold change (saracatinib) | log2 fold change (sotrastaurin)
1 | PMPCA (UniProt Q10713) | 0.047 | 0.037 | -0.014 | -0.039 | -0.031 | -0.025 | -0.017 | 0.233 | -0.024 | 0.006
2 | POLB (UniProt P06746) | -0.013 | 0.003 | -0.029 | -0.013 | -0.025 | 0.032 | -0.015 | -0.07 | 0.033 | 0.048
3 | PXMP4 (UniProt Q9Y6I8) | 0.343 | 0.114 | 0.04 | -0.035 | -0.039 | 0.064 | -0.246 | 0.006 | 0.036 | 0.025
4 | PRMT8 (UniProt Q9NR22) | 0.059 | 0.021 | 0.007 | -0.009 | -0.009 | -0.005 | -0.285 (active) | 0.179 | -0.018 | 0.007
5 | PPP2R3C (UniProt Q969Q6) | -0.081 | -0.094 | 0.094 | -0.244 | 0 | 0.071 | -0.392 (active) | 0.115 | 0.04 | –
6 | PLEKHO2 (UniProt Q8TD55) | 0.034 | 0.247 | 0.161 | 0.068 | 0.151 | 0.126 | 0.136 | 0.016 | 0.278 | -0.054
7 | PIKFYVE (UniProt Q9Y2I7) | -0.022 | 0.042 | 0.26 | -0.036 | -0.047 | 0.04 | -0.056 | 0.038 | 0.054 | 0.038
8 | PPP2R5B (UniProt Q15173) | -0.036 | 0 | -0.016 | -0.057 | 0.031 | 0 | -0.01 | -0.079 | 0.001 | -0.074
9 | PDXK (UniProt O00764) | 0.005 | -0.001 | -0.014 | 0.329 (active) | 0.025 | -0.004 | -0.134 | 0.156 | -0.023 | -0.016
10 | PFAS (UniProt O15067) | 0.029 | 0.023 | 0.015 | -0.048 | -0.091 | 0 | -0.023 | 0.001 | -0.013 | -0.015
11 | PPME1 isoform 4 (UniProt Q9Y570) | 0.005 | 0.003 | -0.045 | -0.006 | 0.016 | 0.028 | -0.015 | 0.008 | -0.01 | -0.008
12 | PRKAB2 (UniProt O43741) | 0.022 | 0.104 | -0.081 | 0 | -0.05 | -0.094 | -0.85 (active) | 0.303 | 0.029 | 0.026
13 | PFKFB3 isoform 4 (UniProt Q16875) | -0.022 | 0.134 | 0.003 | -0.003 | 0.067 | 0.037 | 0.003 | -0.046 | -0.024 | 0.034
14 | PPFIA2 (UniProt O75334) | 0.062 | -0.018 | 0.054 | 0.01 | 0.02 | -0.127 | -0.255 | 0.146 | -0.016 | -0.05
15 | PELO (UniProt Q9BRX2) | 0 | 0.021 | 0.037 | -0.115 | -0.066 | -0.014 | 0.404 (active) | -0.183 | -0.001 | -0.018
16 | PCBP2 isoform 8 (UniProt Q15366) | 0.078 | 0.051 | 0.016 | 0.001 | -0.05 | -0.152 | 0.054 | -0.003 | -0.018 | -0.045
17 | PTP4A1 (UniProt Q93096) | -0.006 | -0.029 | -0.041 | 0.017 | 0.036 | 0.019 | 0.177 | -0.05 | 0.001 | 0
18 | PIK3R2 (UniProt O00459) | -0.032 | 0 | -0.002 | 0.128 | -0.003 | 0.071 | -0.018 | 0.289 | -0.014 | 0.091
19 | PRPH isoform 2 (UniProt P41219) | 0.03 | -0.05 | -0.13 | -0.102 | -0.028 | 0.098 | 0.132 | -0.1 | 0.071 | 0.036
20 | PIGO (UniProt Q8TEQ8) | -0.112 | 0.109 | 0.064 | 0.013 | -0.069 | -0.081 | -0.029 | -0.043 | -0.013 | -0.499 (active)
21 | PFKP (UniProt Q01813) | -0.047 | -0.056 | 0.018 | -0.005 | 0.015 | -0.007 | 0.052 | -0.033 | 0.008 | -0.025
22 | PRMT5 (UniProt O14744) | 0.006 | -0.008 | -0.007 | 0.02 | -0.007 | -0.009 | -0.067 | 0.017 | -0.032 | 0.015
23 | PHOSPHO2 (UniProt Q8TCD6) | -0.023 | -0.026 | 0.047 | 0.232 | 0.019 | 0.003 | -0.084 | 0.001 | -0.023 | 0.039
24 | PDCD6IP (UniProt Q8WUM4) | -0.003 | 0.015 | 0.083 | -0.061 | 0.006 | 0.013 | -0.073 | -0.035 | -0.068 | -0.139
25 | POGK (UniProt Q9P215) | -0.035 | 0.114 | 0.011 | -0.005 | 0.033 | -0.027 | -0.397 (active) | 0.034 | 0.017 | 0.013
26 | PPOX (UniProt P50336) | 0.058 | 0.02 | -0.093 | -0.036 | -0.007 | -0.096 | -0.075 | -0.018 | -0.044 | -0.021
27 | PRKAR2B (UniProt P31323) | 0.01 | 0 | 0.053 | -0.028 | -0.043 | -0.032 | 0.051 | -0.26 (active) | 0.007 | -0.17
28 | PUM1 isoform 3 (UniProt Q14671) | -0.07 | 0.013 | 0.068 | 0.031 | -0.063 | 0.03 | 0.045 | -0.084 | 0.039 | 0.016
29 | PRKCD (UniProt Q05655) | -0.006 | -0.118 | 0.057 | 0.008 | -0.041 | -0.014 | 0.012 | 0.021 | -0.005 | 0.058
30 | PTGES2 (UniProt Q9H7Z7) | 0.547 (active) | 0.06 | -0.107 | -0.108 | 0.159 | -0.053 | -0.003 | -0.18 | -0.029 | 0.058
